The text below walks through data of PubChem BioAssay AID720519 (National Center for Advancing Translational Sciences (NCATS), 2013).

Results filed as inconclusive are left out. Unmarked numbers belong to inactive results. The call rests on the fitted dose curve; in most records, active means well fitted activation curve with a large enough effect; inconclusive means small, poorly fitted or top-dose-only effect; inactive means flat fitted curve, though single readings scatter.

The assay can be described thus: qHTS for Inhibitors of Cell Surface uPA Generation: Confirmatory Assay for Cherry-picked Compounds. Further: 0% is about no effect. The following applies: cell surface uPA activity generation, qHTS confirmation; series mostly up to 115 µM; inhibition: at the top concentration. A digest of the protocol:
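RAW 264.7 cells at 4000/well, incubated overnight, then treated with compounds. After 24 h at 37 C, viability was read by ATPlite luminescence. An increase in signal indicates blocked uPA-dependent LF entry.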
For the compound `Cc1ccc(S(=O)(=O)NCC(=O)OC(C)C(=O)NCc2ccc3c(c2)OCO3)cc1` (stereo not drawn), the “inhibition” value was -1.17%.
The value for `Cc1ccc(S(=O)(=O)N2CCOCC2)cc1NC(=O)CSc1nc(N)cc(N)n1` was -3.34%; that for `NC(=O)c1ccccc1NC(=O)CC12CC3CC(CC(C3)C1)C2` was -2.57%; that for `Clc1ccc(-c2nc3ccccn3c2CN2CCSCC2)cc1` was -3.54%.
The value for `COC(=O)CSc1nc(N2CCOCC2)c2c(c1C#N)CCCC2` was -3.22%.
Turning to `Cc1oc(-c2ccccc2F)nc1CS(=O)CC(=O)NCc1ccc(F)cc1` (stereo not drawn), the “inhibition” value was -1.82%.
With `COc1ccc(C2=C/C(=C\c3ccccc3OC(C)=O)C(=O)O2)cc1` the figure was -2.92%.
For `Cc1ccc(/C=C/C(=O)O)cc1S(=O)(=O)N1CCc2ccccc21`, the “inhibition” value is -3.41%.
The value for `CC(C)Cn1cnc2c(N)nc3ccccc3c21` was 12.8%; that for `COc1ccccc1CNC(=O)CCCn1nc(C)c2c(C)n(-c3ccccc3)nc2c1=O` was -2.78%; that for `CCCCN(CC(=O)NCc1ccc(F)cc1)C(=O)c1ccco1` was 1.54%.
For `COc1ccccc1N1CCN(CC(=O)c2c(C)[nH]c3ccccc23)CC1`, the “inhibition” value was 1.37%.
Regarding `CC1CCCN(C(=O)c2ccc(CNc3c(N4CCCCC4)c(=O)c3=O)cc2)C1` (stereo not drawn), the “inhibition” value was 0.63%.
With `C[C@@H](CSc1ccccc1)CN1CC[C@H](O)CCC1=O` the figure was -0.766%; with `CCOC(=O)c1c(C)oc2ccc(OC(=O)COc3c(F)c(F)c(F)c(F)c3F)cc12`, -0.536%.
Regarding `CC(C)OC(=O)Nc1ccc(-c2ccc(NC(=O)OC(C)C)cc2Cl)c(Cl)c1`, the “inhibition” value was 7.93%.
With `Cc1ccc(NC(=O)CSc2nncn2N)cc1C` the figure was 2.68%.
The value for `Cc1nc(SCc2nc3ccccc3[nH]2)c2oc3cc([N+](=O)[O-])ccc3c2n1` was -3.44%.
